Activity calls are given as the source filed them.
Columns and labels:
[1] = test system: Plasmodium falciparum Sir2 (PF13_0152, Sir2A); assay: pfSir2 binders on small-molecule microarrays, primary screen, biochemical, small-molecule microarray, 635 nm fluorescence (AID 1098); conditions: small-molecule microarray binding, fluorescence 635 nm; higher = more signal;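 also: score merges spot fluorescence intensity with its signal-to-noise ratio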
[2] = small-molecule microarray binders of probe aDKK1, primary screen, biochemical, biotinylated probe, 635/667 nm fluorescence (AID 1099); conditions: higher = more signal;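 also: score merges 667nm spot fluorescence with signal to noise across triplicate slides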
[3] = small-molecule microarray binders of probe aCHRDL2, primary screen, biochemical, biotinylated probe, 635/667 nm fluorescence (AID 1100); conditions: higher = more signal
[4] = splicing luciferase reporter signal modulators, primary screen, spliceosome inhibition project, cell-based, HEK293, splice +/- reporter (AID 1101); conditions: luminescence, 24 h, higher = more signal, called active from +8 up or from −8 down;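 also: HEK293 cells carrying a splicing-competent luciferase reporter gene; test concentration not given here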
[5] = biological target: Fibroblast growth factor 10 (Homo sapiens) (UniProt O15520); assay: FGF10 binders on small-molecule microarrays, primary screen, biochemical, small-molecule microarray, 635 nm fluorescence (AID 1102); conditions: FGF10 binding, fluorescence 635 nm, higher = more signal
Fibroblast growth factor 10 (Homo sapiens), sequence (O15520 whole entry, looked up): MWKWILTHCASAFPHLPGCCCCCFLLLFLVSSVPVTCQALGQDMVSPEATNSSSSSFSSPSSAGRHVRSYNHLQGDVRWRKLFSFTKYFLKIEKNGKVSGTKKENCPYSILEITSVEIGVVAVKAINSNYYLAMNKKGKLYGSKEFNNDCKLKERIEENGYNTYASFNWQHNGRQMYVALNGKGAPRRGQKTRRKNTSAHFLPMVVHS

[6] = test system: glycogen synthase kinase-3 (GSK3A per assay name; protocol says GSK3B); assay: GSK3 binders on small-molecule microarrays, primary screen, biochemical, small-molecule microarray, 635 nm fluorescence, GSK3A (AID 1103); conditions: small-molecule microarray binding, fluorescence 635 nm; higher = more signal; also: the record names both GSK3A and GSK3B
[7] = biological target: Epidermal growth factor receptor (Homo sapiens) (UniProt P00533); assay: EGFR binders on small-molecule microarrays, primary screen, biochemical, small-molecule microarray, 635 nm fluorescence (AID 1104); conditions: EGFR binding, higher = more signal;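 also: score merges 667 nm emission intensity with spot signal to noise over triplicate slides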
Epidermal growth factor receptor (Homo sapiens), sequence (P00533 whole entry, looked up): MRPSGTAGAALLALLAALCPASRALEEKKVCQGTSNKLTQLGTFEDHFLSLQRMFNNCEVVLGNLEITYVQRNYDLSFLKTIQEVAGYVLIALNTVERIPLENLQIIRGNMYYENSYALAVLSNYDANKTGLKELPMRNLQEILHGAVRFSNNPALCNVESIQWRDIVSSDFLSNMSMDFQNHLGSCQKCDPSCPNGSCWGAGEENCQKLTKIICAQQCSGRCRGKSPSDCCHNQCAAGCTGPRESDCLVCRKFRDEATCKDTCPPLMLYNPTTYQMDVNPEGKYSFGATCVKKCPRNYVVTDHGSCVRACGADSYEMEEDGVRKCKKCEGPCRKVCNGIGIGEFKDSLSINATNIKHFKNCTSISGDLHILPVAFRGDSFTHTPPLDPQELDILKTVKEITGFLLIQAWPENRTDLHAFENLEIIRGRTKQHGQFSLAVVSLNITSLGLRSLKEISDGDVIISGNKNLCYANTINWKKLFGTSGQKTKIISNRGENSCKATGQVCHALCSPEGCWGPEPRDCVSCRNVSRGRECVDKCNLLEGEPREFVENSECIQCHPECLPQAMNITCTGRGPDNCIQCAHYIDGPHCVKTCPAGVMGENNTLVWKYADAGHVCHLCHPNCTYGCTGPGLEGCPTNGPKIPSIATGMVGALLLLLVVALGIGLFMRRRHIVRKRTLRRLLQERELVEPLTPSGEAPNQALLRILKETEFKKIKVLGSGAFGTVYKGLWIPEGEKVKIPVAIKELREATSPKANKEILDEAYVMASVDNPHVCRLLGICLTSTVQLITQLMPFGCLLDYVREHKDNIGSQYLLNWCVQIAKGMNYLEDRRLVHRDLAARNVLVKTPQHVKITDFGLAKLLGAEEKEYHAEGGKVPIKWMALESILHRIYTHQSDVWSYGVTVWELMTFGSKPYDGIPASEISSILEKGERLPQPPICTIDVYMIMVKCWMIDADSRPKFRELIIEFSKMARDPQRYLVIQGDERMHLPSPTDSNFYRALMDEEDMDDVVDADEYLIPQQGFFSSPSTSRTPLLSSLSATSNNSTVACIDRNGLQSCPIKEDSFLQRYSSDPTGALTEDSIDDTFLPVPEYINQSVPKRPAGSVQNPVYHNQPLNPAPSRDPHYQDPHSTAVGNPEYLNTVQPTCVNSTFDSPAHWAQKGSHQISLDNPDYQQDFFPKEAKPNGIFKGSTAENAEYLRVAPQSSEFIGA

[8] = biological target: Follistatin-related protein 3 (Homo sapiens) (UniProt O95633); assay: FSTL3 binders on small-molecule microarrays, primary screen, biochemical, small-molecule microarray, 635 nm fluorescence (AID 1105); conditions: FSTL3 binding, higher = more signal;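 also: score merges emission near 667 nm and signal to noise per printed spot across three slides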
Follistatin-related protein 3 (Homo sapiens), sequence (O95633 whole entry, looked up): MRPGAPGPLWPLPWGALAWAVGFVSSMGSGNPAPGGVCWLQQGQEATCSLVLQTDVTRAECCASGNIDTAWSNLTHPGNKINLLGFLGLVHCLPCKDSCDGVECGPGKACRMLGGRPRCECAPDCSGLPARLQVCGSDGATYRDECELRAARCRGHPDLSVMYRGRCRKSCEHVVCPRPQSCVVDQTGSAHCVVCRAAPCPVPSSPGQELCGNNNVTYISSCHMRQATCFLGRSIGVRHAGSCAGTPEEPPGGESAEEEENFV

[9] = biological target: Dickkopf-related protein 1 (Homo sapiens) (UniProt O94907); assay: DKK1 binders on small-molecule microarrays, primary screen, biochemical, small-molecule microarray, 635 nm fluorescence scan (AID 1106); conditions: DKK1 binding, higher = more signal;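 also: score merges emission near 667 nm with signal to noise over three replicate slides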
Dickkopf-related protein 1 (Homo sapiens), sequence (O94907 whole entry, looked up): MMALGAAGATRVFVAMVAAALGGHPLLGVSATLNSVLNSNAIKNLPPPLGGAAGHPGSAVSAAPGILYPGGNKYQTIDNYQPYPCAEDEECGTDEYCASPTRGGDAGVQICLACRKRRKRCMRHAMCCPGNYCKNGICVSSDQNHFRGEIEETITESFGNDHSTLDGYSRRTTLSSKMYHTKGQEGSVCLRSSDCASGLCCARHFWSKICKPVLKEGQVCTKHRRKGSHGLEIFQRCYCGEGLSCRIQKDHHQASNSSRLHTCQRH

[10] = test system: Inhibin beta A chain (activin A); assay: INHBA (activin A) binders on microarrays, primary screen, biochemical, small-molecule microarray, 635 nm fluorescence scan (AID 1107); conditions: small-molecule microarray binding, higher = more signal;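 also: mouse activin A protein probed at 4.33 µg/mL on printed slides; score merges bound-protein fluorescence near 667 nm with spot signal-to-noise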
[11] = test system: Human papillomavirus type 1a protein E7 (residues 44-93); assay: HPV1a E7 fragment binders on microarrays, primary screen, biochemical, small-molecule microarray, residues 44-93, 635 nm fluorescence (AID 1108); conditions: small-molecule microarray binding, fluorescence 635 nm; higher = more signal;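 also: E7 fragment applied at 1 µg/mL in TBST for 1 h at 4 C; score combines spot fluorescence with its signal to noise ratio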
[12] = modulators of HCV replicon luciferase signal, primary screen, HCV replication inhibitor project, Huh7 cells, luciferase reporter (AID 1109); conditions: 48 h, higher = more signal;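 also: huh7 hepatoma cells harbouring a luciferase neomycin HCV replicon reporter; luciferase luminescence as measure of HCV replicon replication; test concentration not given here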
[13] = biological target: Left-right determination factor 2 (Homo sapiens) (UniProt O00292); assay: LEFTY2 binders on small-molecule microarrays, primary screen, biochemical, small-molecule microarray, 635 nm fluorescence scan (AID 1110); conditions: LEFTY2 binding, higher = more signal
Left-right determination factor 2 (Homo sapiens), sequence (O00292 whole entry, looked up): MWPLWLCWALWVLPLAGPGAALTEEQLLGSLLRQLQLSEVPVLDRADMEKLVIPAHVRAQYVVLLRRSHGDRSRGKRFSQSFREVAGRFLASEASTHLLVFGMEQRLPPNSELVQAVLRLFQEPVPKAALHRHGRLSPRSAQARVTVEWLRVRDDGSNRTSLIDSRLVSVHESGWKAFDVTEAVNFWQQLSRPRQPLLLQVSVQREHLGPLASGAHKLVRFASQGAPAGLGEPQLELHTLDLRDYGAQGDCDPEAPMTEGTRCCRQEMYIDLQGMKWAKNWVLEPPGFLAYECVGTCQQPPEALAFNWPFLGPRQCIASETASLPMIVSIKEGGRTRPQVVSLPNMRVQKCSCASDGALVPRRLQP

[14] = biological target: Calmodulin-1 (Homo sapiens) (UniProt P0DP23); assay: CALM1 binders on microarrays, EGTA buffer, profiling panel, biochemical, small-molecule microarray, Cy5-labelled CALM1 (AID 1111); conditions: Cy5-CALM1 binding fluorescence, higher = more signal;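 also: labelled calmodulin applied in Tris saline Tween buffer holding calcium plus EGTA and DTT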
[15] = biological target: Calmodulin-1 (Homo sapiens) (UniProt P0DP23); assay: calcium-bound CALM1 binders on microarrays, profiling panel, artefact control for SMM control-protein annotation, biochemical, small-molecule microarray, Cy5-labelled CALM1, plus calcium (AID 1112); conditions: Cy5-CALM1 binding fluorescence, higher = more signal;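 also: score merges spot fluorescence with signal to noise from triplicate slides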
[16] = small-molecule microarray binders of probe aWnt5a, primary screen, biochemical, biotinylated probe, 635/667 nm fluorescence (AID 1113); conditions: higher = more signal;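 also: score merges 667 nm fluorescence intensity with signal-to-noise per printed feature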
[17] = small-molecule microarray binders of probe aShh, primary screen, biochemical, biotinylated probe, 635/667 nm fluorescence (AID 1114); conditions: higher = more signal;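 also: probe is biotin-labelled aShh protein from a stem cell growth factor screen; measures binding of labelled protein to compounds printed on the slide; score merges feature fluorescence at 667 nm with signal-to-noise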
[18] = small-molecule microarray binders of probe aNog, primary screen, biochemical, biotinylated probe, 635/667 nm fluorescence (AID 1115); conditions: higher = more signal;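 also: probe is biotinylated aNog protein used at 0.15 µg/mL for 1 h at 4 C; z-score combines 667 nm fluorescence of each spot with its signal to noise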
[19] = biological target: Torsin-1A-interacting protein 1 (Homo sapiens) (UniProt Q5JTV8); assay: LAP1 binders from COS7 cell lysate, primary screen, small-molecule microarray, 635/667 nm fluorescence (AID 1116); conditions: COS7-hLAP1 lysate binding, 635 nm fluorescence, higher = more signal
Torsin-1A-interacting protein 1 (Homo sapiens), sequence (Q5JTV8 whole entry, looked up): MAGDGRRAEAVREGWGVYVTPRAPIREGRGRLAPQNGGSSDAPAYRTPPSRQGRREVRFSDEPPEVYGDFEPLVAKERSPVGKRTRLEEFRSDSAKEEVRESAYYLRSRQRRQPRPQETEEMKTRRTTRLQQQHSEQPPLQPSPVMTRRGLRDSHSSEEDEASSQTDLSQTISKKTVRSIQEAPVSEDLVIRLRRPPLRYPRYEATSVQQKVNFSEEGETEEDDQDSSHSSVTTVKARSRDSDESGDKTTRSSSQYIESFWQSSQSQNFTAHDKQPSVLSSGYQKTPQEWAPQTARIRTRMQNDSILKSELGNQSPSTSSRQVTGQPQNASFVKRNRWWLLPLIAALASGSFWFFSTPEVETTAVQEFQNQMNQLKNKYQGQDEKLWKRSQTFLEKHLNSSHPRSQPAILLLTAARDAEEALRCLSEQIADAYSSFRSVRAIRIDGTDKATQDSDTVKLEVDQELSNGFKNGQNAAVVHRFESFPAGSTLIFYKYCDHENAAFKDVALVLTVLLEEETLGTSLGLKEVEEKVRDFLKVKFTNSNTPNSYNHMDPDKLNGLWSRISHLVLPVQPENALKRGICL

[20] = biological target: Alpha-bungarotoxin (Bungarus multicinctus) (UniProt P60615); assay: alpha-bungarotoxin binders on microarray, profiling panel, artefact control for SMM control protein annotation, biochemical, small-molecule microarray, Alexa647 label, 635/667 nm fluorescence (AID 1117); conditions: alpha-BTX-A647 binding fluorescence, higher = more signal
Alpha-bungarotoxin (Bungarus multicinctus), sequence (P60615 whole entry, looked up): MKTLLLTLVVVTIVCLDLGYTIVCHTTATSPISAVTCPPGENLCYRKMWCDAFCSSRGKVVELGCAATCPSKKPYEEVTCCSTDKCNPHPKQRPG

Structure (SMILES)	composite z-score [1]	composite z-score [2]	composite z-score [3]	z-score [4]	composite z-score [5]	composite z-score [6]	composite z-score [7]	composite z-score [8]	composite z-score [9]	composite z-score [10]	composite z-score [11]	z-score [12]	composite z-score [13]	composite z-score [14]	composite z-score [15]	composite z-score [16]	composite z-score [17]	composite z-score [18]	composite z-score [19]	composite z-score [20]
C=CCNC(=O)[C@@H]1[C@H]2C(=O)O[C@H](c3ccccc3)[C@H](c3ccccc3)N2[C@H](c2ccc(OCCO)cc2)[C@@]12C(=O)N(C(=O)OCCOC)c1ccc(C#Cc3ccc(OC)cc3)cc12	1.29	0.0181	0.299	-1.33 (inactive)	0.753	1.27	0.356	1.34	0.489	0.688	1.01	-1.14	0.399	1.6	0.169	-0.27	-0.291	-0.272	0.229	1.22
C=CCC(OC(C)=O)[C@@H]1[C@@H](N(Cc2cccc3ccccc23)C(=O)Cc2ccc(F)cc2)c2cc(OCCCO)ccc2N1C(=O)c1ccc2ccccc2c1 (stereo not given in full)	-0.246	-0.469	0.0515	-0.527 (inactive)	-0.134	0.0566	0.0199	0.565	0.301	1.24	0.408	-0.204	0.171	-0.0876	0.441	-0.124	-0.0626	-0.17	-0.0393	0.0927
COc1cc(OC)c(C(O)C2C=CC3C(=O)N(Cc4ccccc4)C(=O)C3N2n2cnnc2)cc1Br (stereo not given)	1.36	0.287	0.373	-1.21 (inactive)	1.05	1.26	-0.496	0.777	-1.05	-0.769	1.36	-1.61	-0.6	0.181	0.595	0.0173	-0.131	0.665	0.781	0.871
COC(=O)[C@@]1(Cc2ccc(F)cc2)[C@H]2c3cc(C(=O)N4CCCC4)n(Cc4ccc(C)c(F)c4F)c3C[C@H]2CN1C(=O)c1ccccc1	0.961	0.902	0.931	-4.09 (inactive)	-0.291	-0.931	-0.499	-1.07	-0.453	1.42	-0.751	-0.914	-0.419	0.344	0.612	-0.119	-0.0813	0.935	0.65	-0.106
CCCNC(=O)[C@@]1(C)c2ccccc2C(=O)N(c2ccc(C)cn2)[C@H]1c1ccc(CO)cc1	0.732	-0.103	0.649	0.756 (inactive)	-0.779	-0.158	-0.473	-0.223	-0.126	0.948	-0.846	0.155	0.384	-0.474	-0.524	-0.124	-0.291	0.0373	0.311	-0.163
COCCOC(=O)N1C(=O)[C@@]2(c3cc(C#CCCO)ccc31)[C@H](C(=O)Nc1nc3ccccc3s1)[C@H]1C(=O)O[C@H](c3ccccc3)[C@H](c3ccccc3)N1[C@@H]2c1ccc(O)cc1	0.972	0.513	0.355	-0.221 (inactive)	1.16	1.34	0.989	1.43	0.957	0.211	1.16	-1.65	1.09	0.999	-0.237	-0.0445	0.191	0.566	0.549	1.6
Cc1ccc(S[C@]2(C(=O)O)CC(=O)N(C3CCCCC3)[C@@H]2c2ccc(CO)cc2I)cc1	1.48	0.431	0.903	-0.443 (inactive)	1.27	0.797	-0.131	1.04	-0.231	1.06	1.35	-0.298	-0.326	1.79	0.63	-0.113	0.351	1.06	1.4	0.763
COC(=O)[C@@H]1N=C(c2ccc(OCCCO)cc2)O[C@@H]1C	-0.0756	0.017	0.795	0.04 (inactive)	0.965	0.16	-0.55	-0.0372	0.0375	-0.004	0.783	2.62	0.309	-0.226	-1.2	-0.148	0.233	-0.356	1.71	-0.294
COC(=O)[C@@]1(Cc2ccc(OC)cc2)[C@H]2c3cc(C(=O)N4CCCC4)n(CCc4c[nH]c5ccc(OC)cc45)c3C[C@H]2CN1C(=O)c1ccccc1	0.789	1.5	1.55	-1.21 (inactive)	0.591	1.14	-0.0086	1.19	-0.299	0.877	0.113	-1.93	0.221	2.28	1.46	0.155	0.504	1.54	2.19	1.38
C=CC[C@@]1(C(=O)NCCCOC)N=C(c2ccc(OCCCO)cc2)O[C@@H]1c1ccccc1N=[N+]=[N-]	0.826	0.648	0.999	0.0875 (inactive)	0.919	0.595	-0.276	0.45	-0.178	0.961	1.44	-1.09	-0.553	0.968	-0.105	-0.0519	0.0639	0.291	0.905	0.767
CN(C)C(=O)[C@]1(Cc2ccccc2CN=[N+]=[N-])N=C(c2ccc(OCCCO)cc2)O[C@@H]1c1ccccc1	1.19	0.161	0.821	-1.45 (inactive)	0.647	0.497	-0.19	-0.202	-0.147	1.29	1.47	-3.37	-0.0728	1.56	0.596	0.0337	0.792	1.05	1.39	1.92
